Screening data from PubChem.
Cruzain inh Det: blocks cruzain activity in presence of Triton detergent; P25779; purified cruzain, Z-FR-AMC fluorescence, 0.01% Triton; Potency, µM, usual class: inhibitors; 200,000 compounds, 0.43% hits; also: nearly all actives have a fitted effect of over 40% in size
Target sequence (P25779 123-467 limits assumed): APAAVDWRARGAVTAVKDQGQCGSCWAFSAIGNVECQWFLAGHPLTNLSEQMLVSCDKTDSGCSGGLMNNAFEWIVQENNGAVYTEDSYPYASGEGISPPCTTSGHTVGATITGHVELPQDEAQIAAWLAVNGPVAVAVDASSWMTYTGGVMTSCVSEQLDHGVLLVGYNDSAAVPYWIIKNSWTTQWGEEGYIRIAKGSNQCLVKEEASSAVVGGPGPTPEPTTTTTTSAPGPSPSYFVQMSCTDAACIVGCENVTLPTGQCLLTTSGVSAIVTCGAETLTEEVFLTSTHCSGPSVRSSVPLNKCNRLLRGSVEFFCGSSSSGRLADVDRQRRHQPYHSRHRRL
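Purified cruzain (1.5 nM final) was preincubated with compounds for 15 min at room temperature in 100 mM sodium acetate pH 5.5, 5 mM DTT, 0.01% Triton X-100. Reaction started with 2 uM Z-FR-AMC; AMC fluorescence change over 60 s gave activity.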
Cruzain inh noDet: cruzain (T. cruzi) inhibition without detergent | AID 1476 | purified cruzain, Z-FR-AMC fluorescence, no detergent | 200,000 compounds, 2.3% hits | Potency, µM, hits mostly inhibitors | P25779; also: nearly all actives have a fitted effect of over 40% in size
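Detergent-free condition (0.00005% Triton X-100) in acetate buffer pH 5.5 with DTT. 1.5 nM enzyme and compound were pre-mixed 15 min, then 2 uM Z-FR-AMC substrate added; reaction progress from fluorescence change between first and third reads (60 s).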
Numbers stand for hits; i = inactive; ? = inconclusive; ! = not confirmed by another sample. Only some compounds are listed: those with a hit (about 2.5% of all), similar ones and a draw of the others. Calls follow the shape of the dose curve; as a rule, active = well fitted curve in the direction sought with a large enough effect; inconclusive = small, poorly fitted or top-dose-only effect, or another doubt; inactive = no such curve, though single readings can be large; an effect the other way counts as inactive or inconclusive.

SMILES	Cruzain inh Det	Cruzain inh noDet
N#CCCCS(=O)(=O)c1nnnn1C1CCCCC1	i	i
COC(=O)c1c(NC(=O)COc2ccc(Cl)cc2)sc(C)c1C	i	i
COc1ccccc1NC(=O)c1ccc(NS(=O)(=O)c2ccc(F)c(F)c2F)cc1	i	i
COc1ccc(/C=N/NC(=O)c2cccc([N+](=O)[O-])c2)cc1OC(=O)c1ccc(C)cc1	i	i
CN1CCc2nc(SCC(=O)Nc3ccc(OC(F)(F)F)cc3)c(C#N)c(-c3cccs3)c2C1	i	?
Cc1cccc(Nc2nc3c(S(=O)(=O)c4ccccc4)nnn3c3ccccc23)c1	i	25µM
Cc1cc2nc(-c3ccc(Br)cc3)cc(C(F)(F)F)n2n1	i	i
COC(=O)c1sc2cc(C(F)(F)F)cnc2c1-c1ccccc1	i	i
C[C@@H](CCc1ccccc1)NC[C@H](O)c1ccc(O)c(C(N)=O)c1	i	i
Cc1ccc(C(=O)NC(=S)Nc2ccccc2N2CCCC2)cc1[N+](=O)[O-]	i	i
Cc1ccccc1Cn1c(CN2CCC(C(=O)NCc3cccnc3)CC2)cc2ccccc21	i	i
O=C(O)CCC(=O)Nc1nc(-c2ccccc2)cs1	i	i
CCc1ccc(OCCCSc2nc(-c3ccc(C(C)(C)C)cc3)nc3cc(=O)[nH]n23)cc1	i	6.31µM
COc1c2c(c(C(=O)/C=C/C(C)=C/c3ccccc3)c3c1OCO3)CCN(C)C2	i	i
COc1ccc(Oc2ncc3nc(-c4cn(C)c5ccccc45)c(=O)n(CCC#N)c3n2)cc1	i	i
Cc1ccc(NC(=O)Cn2c(=O)c(C(F)(F)F)nc3ccccc32)cc1C	i	i
COc1cc(NC(=O)CSc2nc3ccccc3n2-c2ccccc2)c(C)cc1[N+](=O)[O-]	i	7.94µM
Nc1ccn([C@@H]2O[C@H](COC(=O)C34CC5CC(CC(C5)C3)C4)[C@@H](O)[C@@H]2O)c(=O)n1	i	i
Cc1ccccc1NC(=O)c1c(C)oc2ccc(O)c(CN3CCC(C)CC3)c12	i	i
CCOc1ccc(N/N=C(/C#N)C(N)=O)cc1	i	i
COc1ccc(/C=N/NC(=O)CSCc2ccc([N+](=O)[O-])cc2)cc1OC	i	i
CN(C)Cc1cc(C(C)(C)C)ccc1-c1ccc(C(C)(C)C)cc1CN(C)C	i	i
Cc1ccc2onc(CC(=O)N(C)c3ccccc3)c2c1	i	i
O=C(NC(=S)NNS(=O)(=O)c1ccccc1)c1ccccc1[N+](=O)[O-]	i	i
CCn1c(C)c(C)c2cc(C(=O)Nc3cccc(Cl)c3)ccc21	i	?
SMILES	Cruzain inh Det	Cruzain inh noDet
Cc1cc(=O)oc2cc(NC(=O)c3cc4ccccc4o3)ccc12	i	10µM
O=C1C=C(Nc2ccc(Cl)cc2)C(=O)N1c1ccc(Cl)cc1	i	6.31µM
COc1ccccc1NC(=O)CSc1nc(N)cc(N)n1	i	i
Nc1ccc(N=Nc2ccccc2)c(N)n1	i	20µM!
Cc1oc(-c2ccc(Cl)cc2)nc1CN1CCCC(C(=O)NCCc2ccc(Cl)cc2)C1 (centres undefined)	i	i
COC(=O)/C=C1/SC(=NC(=O)c2ccccc2)NC1=O	i	i
CCOC(=O)c1ccc(NC(=O)CS(=O)(=O)Cc2nc(-c3ccc(C)cc3)oc2C)cc1	i	i
N#C/C(=C\Nc1ccccc1SC(F)(F)F)c1nc(-c2ccc(F)cc2)cs1	i	i
O=C1c2ccccc2C(=O)N1SC1CCCCC1	14µM	6.3µM
Cc1cc2c(cc1NC(=O)c1ccc(C(C)(C)C)cc1)n(C)c(=O)c(=O)n2C	i	i
CC(C)NC(=O)C1CCN(C(=O)N2CC(C)Oc3ccccc32)CC1 (centres undefined)	i	i
CC(Sc1nnc(NC2CCCCC2)s1)C(=O)Nc1ccc2c(c1)C(=O)c1ccccc1C2=O (centres undefined)	i	15.8µM
COc1ccc(C2C(C(C)=O)=C(C)N=c3s/c(=C/c4ccc5c(c4)OCO5)c(=O)n32)cc1 (centres undefined)	i	10µM
COc1cc(CCN)c(OC)c(OC)c1	i	i
Cc1ccc(NC(=O)Cn2c(=O)n(CCC(=O)N3CCc4ccccc4C3)c(=O)c3ccccc32)cc1	i	i
C#CCOCCOCCOCCNc1nc(N2CCN(C(=O)Cn3cc(CCCN=C(N)N)nn3)CC2)nc(N2CCN(C(=O)[C@H]([C@@H](C)CC)n3cc(CCCN=C(N)N)nn3)CC2)n1	25.1µM	20µM
Cc1cc(C)cc(OCC(=O)Nc2ccc3c(c2)C(=O)c2ccccc2C3=O)c1	i	25.1µM
COc1ccc2c(=O)c3c(=O)n(Cc4ccco4)c(C(C)C)nc3oc2c1	?	32µM
CN1CCN(CC(=O)N2c3ccccc3Sc3cc4ccccc4cc32)CC1	i	i
Cc1ccc2c(c1)n([O-])c1c([n+]2=O)CCCC1	i	i
COc1ccc(OCC(=O)Nc2ccc(-c3nc4cc(C)c(C)cc4o3)cc2)cc1	i	i
COc1ccc2oc(=O)c(-c3csc(Nc4cccc(O)c4)n3)cc2c1	i	25µM
CCOC(=O)c1cnc(-n2nc(C)cc2C)nc1NC	i	i
COc1ccc(/C=C/C(=O)Nc2cc(S(=O)(=O)N3CCCCC3)ccc2N2CCCCC2)cc1OC	i	i
COc1ccc([N+](=O)[O-])cc1NC(=O)CSc1nncn1-c1ccccc1	i	i
SMILES	Cruzain inh Det	Cruzain inh noDet
O=C(O)Cc1ccc([N+](=O)[O-])cc1[N+](=O)[O-]	i	i
COc1ccc(N2CCN(c3oc(Cc4cccc5ccccc45)nc3C#N)CC2)cc1	i	16µM
Cc1ccc(N2C(=O)CSC23C(=O)N(CC(=O)Nc2ccc(C(C)C)cc2)c2ccccc23)cc1C (centres undefined)	i	?
O=C(CSc1nc(Cc2ccccc2)nc2ccccc12)Nc1nc2c(s1)CCCC2	i	25µM
O=C(COC(=O)c1sc2ccccc2c1Cl)Nc1ncc(Cl)cc1Cl	i	?
CCOc1cccc(C(=O)Nc2c(C(=O)c3ccc(OC)cc3)oc3ccccc23)c1	i	i
CC1=CC(C)(C)NC(=S)N1c1ccc(C)cc1	i	i
CC(=O)c1ccc(NC(=O)c2ccc(-c3nc(CSc4ccccc4)c(C)o3)cc2)cc1	i	10µM
N#C/C(=C\c1ccc(OC(=O)c2ccc(Cl)s2)cc1)c1nc2ccccc2[nH]1	i	4µM
Cc1ccc(NC(=O)c2c(Nc3ccccc3C)sc(C(=O)c3ccccc3)c2N)cc1	i	6.31µM
COc1cc(/C=C2/C(=N)N3C=CSC3=NC2=O)ccc1OCCCOc1c(C)cccc1C	i	i
CCN(CC)S(=O)(=O)c1ccc(/C=C/C(=O)OCC(=O)Nc2cccc3ccccc23)cc1	i	i
COC(=O)c1ccccc1NC(=O)Cc1nc(-c2ccccc2)sc1-c1ccc(C)cc1	i	25.1µM
CC(=O)Nc1ccc(-c2c(C)cc3oc(=O)cc(-c4ccccc4)c3c2C)cc1	i	i
CC(=O)NCCc1nc2ccccc2[nH]1	i	i
CCOC(=O)c1c(-c2ccccc2)oc2ccc(NS(=O)(=O)c3ccc(C(C)C)cc3)cc12	i	20µM
